From PubChem BioAssay AID2546 (National Center for Advancing Translational Sciences (NCATS), 2010)
Among all 310,000 compounds or so, about 11,000 (3.5%) were called active. A call without a number means that no potency is given here. Roughly 8% stayed inconclusive and do not appear here. Calls follow the shape of the dose curve; as a rule, active = well fitted inhibition curve with a large enough effect; inconclusive = small, poorly fitted or top-dose-only effect, or effect the other way; inactive = flat fitted curve, though single readings scatter. This excerpt belongs to a sample that is enriched for actives.

Test: VP16 counterscreen qHTS for inhibitors of ROR gamma transcriptional activity;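 also: Gal4-VP16 expression switched on by copper sulfate through the metallothionein promoter; nearly all actives have a fitted effect of over 50% in size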
Conditions: Drosophila S2 Gal4-VP16 UAS-luciferase, luminescence, 20 h; series mostly up to 53.6 µM
Potency is read from the fitted curve at half-maximal effect.

Compound | Potency | activity, negative = inhibition
COC(=O)c1ccc(C(=O)NC2CC(C)(C)Cc3c2cnn3-c2ccc(F)cc2)nc1 (centres undefined) | inactive | 
Cc1ccc(NC(=O)C(C)c2cccc(C(=O)c3ccccc3)c2)cc1 (centres undefined) | 7.08 µM (active) | 
Cc1ccc(NC(=O)c2cc3ccccc3o2)cc1 | inactive | 
CCCCCCCCn1c2c(c(=N)c3c1CCC3)CCCC2 | 2.51 µM (active) | 
CCc1ccc(NC(=O)CN2CCC(C(=O)c3ccc(OC)cc3)CC2)cc1 | inactive | 
O=C1OC2(CCCCC2)CC2=C1C1O[C@](c3ccsc3)(Cc3ccccc31)O2 |  | -4.71% [at 10 µM] (inactive)
CCOC(=O)c1c(-c2ccc(-c3ccccc3)cc2)csc1NC(=O)CCC(=O)O | inactive | 
O=C(Nc1nnc(C2CC2)s1)c1ccccn1 | 4.47 µM (active) | 
Oc1ccc(/C=N/NC2=NCCCCC2)c(O)c1 | inactive | 
COc1ccc(C(=O)NCC(=O)N/N=C/c2ccc([N+](=O)[O-])o2)cc1OC | inactive | 
CCC(Cc1ccccc1)NS(=O)(=O)c1ccc2c(c1)NC(=O)CS2 (centres undefined) | inactive | 
CC(=O)c1ccc(N2CCN(C(=O)C3CCN(S(=O)(=O)c4ccc5c(c4)CC(C)N5C(=O)C4CC4)CC3)CC2)cc1 (centres undefined) | inactive | 
C[C@H]1[C@H]2c3nc4ccccc4n3C[C@H]1ON2C1CCCCC1 | inactive | 
COc1ccc(OC)c(NC(=O)c2ccc3c(c2)CCN3S(C)(=O)=O)c1 | inactive | 
Cc1cc(N2CCN(C)CC2)nc2ccc(NC(=S)N3CCOCC3)cc12 | inactive | 
CCn1c(NC(=O)c2nn(C)cc2Br)nc2ccccc21 | 5.01 µM (active) | 
CCOc1ccc(N(CC(=O)Nc2cccc(OC)c2)S(C)(=O)=O)cc1 | inactive | 
CCCc1ccc(OCCNC(=O)c2ccccc2Br)cc1 | inactive | 
COC(=O)c1ccc(CSc2ccc3nnc(-c4ccccc4)n3n2)o1 | 20 µM (active) | 
COc1ccccc1N1CCN(C(=O)c2cc(=O)c3cc(C)cc(C)c3o2)CC1 | inactive | 
Cc1nc2ccccc2c(=O)n1NC(=O)c1ccccc1 | inactive | 
CC1CN/C(=C\C(=O)c2ccc(Br)cc2)C(=O)N1 (centres undefined) | 11.2 µM (active) | 

Compound | Potency | activity, negative = inhibition
COc1ccc2[nH]cc(CCN3C(=O)c4ccc(C(=O)O)cc4C3=O)c2c1 | inactive | 
CCCCn1c(N)c(N(CCOC)C(=O)c2oc3ccc(OC)cc3c2C)c(=O)[nH]c1=O | inactive | 
CCn1c2ccccc2c2cc(NC(=S)N3CCOCC3)ccc21 | 22.4 µM (active) | 
OC(COc1ccc(F)cc1Cl)CN1CCc2ccccc2C1 (centres undefined) | inactive | 
C=CCN1C(=O)C(Cc2cccc(Cl)c2)S/C1=N/N=C/c1ccco1 (centres undefined) | inactive | 
Cc1cc(=O)[nH]c(=S)[nH]1 | inactive | 
CC(=O)Nc1nc2ccccc2n1Cc1ccc(C)cc1 | 2.51 µM (active) | 
CC(C)c1ccc(/C=C/C(=O)NNC(=O)c2cccnc2)cc1 | inactive | 
CC(C)(C)c1ccc(Oc2ccc(N)cc2)cc1 | 7.08 µM (active) | 
CN(Cc1ccccc1)C(=O)C1CCCN(c2ncnc3c2nc2n3CCCCC2)C1 (centres undefined) | inactive | 
CN(C)CCN(C(=O)C1=COCCO1)c1nc2ccc(Cl)cc2s1 | inactive | 
O=C(Nc1ccccc1)c1ccco1 | inactive | 
O=[N+]([O-])c1ccc(N(CCO)Cc2ccccc2)c([N+](=O)[O-])c1 | inactive | 
COc1ccccc1NC(=O)CN(c1ccccc1OC)S(=O)(=O)c1ccccc1 | inactive | 
COc1ccc(C(=O)NC2CC2)cc1OC1CCN(Cc2ccc(SC)cc2)CC1 | inactive | 
O=C(NCCc1ccccc1)c1ccc(OCCOc2ccccc2)cc1 | inactive | 
CC(=O)c1ccc(N2Cc3ccccc3C2)cc1 | inactive | 
Cc1c(C(C)(C)O)[nH]c2ccc(C#N)cc12 | inactive | 
C=CCNC(=S)NNC(=O)c1ccc(Br)o1 | inactive | 
COc1ccc(C(CCN2CCOCC2)c2c(OC)cc(OC)c3c2OC(=O)CC3c2ccc(OC)cc2)cc1 (centres undefined) | inactive | 
O=[N+]([O-])c1ccccc1/C=N/n1c(COc2ccccc2)n[nH]c1=S | inactive | 
CCNc1ncc2ncc(=O)n(CCc3ccccc3)c2n1 | inactive | 

Compound | Potency | activity, negative = inhibition
CNC[C@H](CC1CCCCC1)NC[C@H](NCCC1CCCC1)[C@H](C)O | inactive | 
Cn1c(CC(=O)Nc2ccc(F)cc2)nnc1SCC(=O)NC1CCCCC1 | inactive | 
NC(=O)c1ccc(Nc2ccc3c(c2)CCC3)c([N+](=O)[O-])c1 | inactive | 
COCCCNC(=S)NNC(=O)C(O)(c1ccccc1)c1ccccc1 | inactive | 
COc1ccccc1-c1nc(SC)n[nH]1 | inactive | 
Cc1ccc(C(=O)c2coc3ccc(O)c(CN(C)C)c23)cc1 | inactive | 
CCOc1ccc(CC(=O)NC2CCN(Cc3ccccc3)CC2)cc1 | inactive | 
Cc1ccc(Oc2cc(NC(=O)CCCn3nc(C)c([N+](=O)[O-])c3C)cc([N+](=O)[O-])c2)cc1 | 1 µM (active) | 
O=C(C[C@H]1C(=O)N(c2ccc(F)c(F)c2)C[C@@H]1Cc1ccccc1)Nc1ccccc1 | inactive | 
CC(=O)NCC(O)c1ccc([N+](=O)[O-])cc1 (centres undefined) | inactive | 
O=C(Nc1nc2c(F)cc(F)cc2s1)C1COc2ccccc2O1 (centres undefined) | inactive | 
Cn1c(=O)c2c(nc(OCc3cccnc3)n2Cc2ccccc2)n(C)c1=O | inactive | 
COCCN(C(=O)CCC(=O)Nc1ccccn1)C(C(=O)NCCC(C)C)c1ccc(OC)cc1 (centres undefined) | inactive | 
COc1ccc(CNC(=O)c2cc(=O)c3c(C)cc(C)cc3o2)cc1 | inactive | 
CCC1Sc2ccc(S(=O)(=O)CCC(=O)NCc3cccs3)cc2NC1=O (centres undefined) | inactive | 
Cc1nn(Cc2ccc(C(=O)N3N=C(C(F)F)CC3(O)C(F)F)cc2)c(C)c1[N+](=O)[O-] (centres undefined) | 10 µM (active) | 
Cc1csc(=Nc2ccccc2)n1CCO | inactive | 
COc1ccc(NC(=S)NCC2CCN(c3ccc(OC)cc3)C2)cc1 (centres undefined) | 4.47 µM (active) | 
c1cnc(N2CCN(c3ccc4ccccc4n3)CC2)nc1 | inactive | 
CCc1ccc(NC2Nc3cc(C)nn3S2)cc1 (centres undefined) | 5.01 µM (active) | 
O=C(c1cc(C(F)(F)F)cc(C(F)(F)F)c1)N1CCC2(CC1)CN(c1ccncc1)C2 | inactive | 
O=C(N/N=C/c1cccc(Br)c1)c1ccc(N2CCCC2=O)cc1 | inactive | 

Compound | Potency | activity, negative = inhibition
O=C(Nc1cn(-c2ccccc2)nc1-c1ccccc1)c1ccccc1 | inactive | 
COc1ccc2nc(Nc3nc4ccc(NC(C)=O)cc4s3)sc2c1 | 7.08 µM (active) | 
COc1ccc(-c2cc(C(=O)N3CCN(c4ccc(F)cc4)CC3)no2)cc1 | inactive | 
CCOC(=O)c1ccc2[nH]c3c(c2c1)CCCC3NC=O (centres undefined) | inactive | 
Cc1ccc(S(=O)(=O)NNC(=O)/C=C/c2cccc(F)c2)cc1 | inactive | 
Cc1cccc(NC(=S)NCCc2ccc(Cl)cc2)c1C | 7.08 µM (active) | 
CCn1nc(NC(=O)c2ccco2)c2cc3ccc(C)cc3nc21 | inactive | 
O=C(NCc1ccccn1)Nc1ccc(F)cc1 | inactive | 
CC(C)OCCCNc1ncnc2c1[nH]c1ccc(F)cc12 | 2.82 µM (active) | 
O=C(N/N=C/c1ccoc1)c1ccc(Cl)cc1Cl | inactive | 
Cc1ccc(S(=O)(=O)N(CC(O)CN2CCCCC2)c2cccc([N+](=O)[O-])c2)cc1 (centres undefined) | inactive | 
Cc1ccc2c(=O)cc(C(=O)NCCc3ccc(S(N)(=O)=O)cc3)oc2c1C | inactive | 
Cc1ccc(Nc2nc(-c3ccc(O)cc3O)cs2)nc1 | 11.2 µM (active) | 
O=C(NCCOc1cccnc1)c1ccc(OC2CCN(Cc3ccccn3)CC2)cc1 | inactive | 
Cc1ccc(Cn2ccc(NC(=O)c3cc(C(C)C)on3)n2)cc1 | inactive | 
COc1ccc(/C=C(\C#N)c2c[nH]c3ccccc23)cc1 | inactive | 
Cc1ccc2nc(SCC(=O)NC3CCCC3)[nH]c2c1 | inactive | 
CC(CC(=O)N1CCN(c2ccccc2)CC1)S(=O)(=O)c1ccc2c(c1)NC(=O)CS2 (centres undefined) | inactive | 
COc1ccc(CCNC(=O)CS(=O)(=O)Cc2nc(-c3ccc(C)cc3)oc2C)cc1OC | inactive | 
CCCc1ccc(OCC(O)CN2CCN(C(=O)OCC)CC2)cc1 (centres undefined) | inactive | 
Cc1cc(=O)oc2c3c(cc(OCC(=O)NCc4ccccn4)c12)OC(C)(C)CC3 | inactive | 
COc1ccc(-c2nc(CS(=O)(=O)CC(=O)NCc3cccc(Br)c3)c(C)o2)cc1 | inactive | 

Compound | Potency | activity, negative = inhibition
Cc1ccc(-c2cc(C(=O)N/N=C/C=C/c3ccccc3)n[nH]2)o1 | 20 µM (active) | 
C=C1/C(=C\C=C2\CCCC3(C)C2CCC3C(C)/C=C/C(O)C2CC2)CC(O)CC1O (centres undefined) | 12.6 µM (active) | 
Cn1c(=O)c2c(SCC(=O)NCC3CCCO3)nc(CC(C)(C)C)nc2n(C)c1=O (centres undefined) | inactive | 
Cc1ccc(S(=O)Cc2ccc(C(=O)N3CCN(C4CCCCC4)CC3)o2)cc1 (centres undefined) | inactive | 
CCC(=O)Nc1ccc2nc(C)n(Cc3ccccc3Cl)c(=O)c2c1 | inactive | 
COc1ccccc1Oc1ccc(S(=O)(=O)Nc2cccnc2)cc1 | 17.8 µM (active) | 
COc1ccc(N(C(=O)c2cccnc2)S(=O)(=O)c2ccc(OC)c(OC)c2)cc1 | inactive | 
Cc1cc(N2C(=O)C(O)=C(C(=O)c3ccc(C)o3)C2c2ccc(OCc3ccccc3)cc2)no1 (centres undefined) | inactive | 
O=C(c1cccc(Cl)c1)N1CCN(Cc2ccccc2)CC1 | inactive | 
O=C(COc1ccc(Cl)cc1)Nc1ccc2c(c1)OCO2 | inactive | 
CCCCCN(C(=O)CCC(=O)OCC(=O)NCc1ccc(OC)cc1)c1c(N)n(CCCC)c(=O)[nH]c1=O | inactive | 
CCc1cccc(C)c1N1C(=O)CN(Cc2ccccc2)C1=S | inactive | 
O=C(NNC(=S)NC(=O)c1cn(-c2ccccc2)nc1-c1ccccc1)c1ccncc1 | 8.91 µM (active) | 
COc1cc2ccccc2cc1C(=O)Nc1ccccc1C | inactive | 
O=C(NCCN1CCCC(O)C1)c1cc(COc2c(F)cccc2F)on1 (centres undefined) | inactive | 
CC1CCN(C(=O)CCNC(=O)c2ccccc2)CC1 | inactive | 
Cc1cccc(-n2c(C)cc(/C=N/NC(N)=S)c2C)c1 | 2.82 µM (active) | 
O=C(Cc1csc(Nc2nc(=S)[nH]c3ccccc23)n1)NCCCN1CCN(c2cccc(Cl)c2)CC1 | 7.08 µM (active) | 
CC1=CC(C)(C)Nc2ccc(OC(=O)C(Cc3ccccc3)N3C(=O)C4CCCCC4C3=O)cc21 (centres undefined) | inactive | 
CCOC(=O)[C@@H]1[C@H]2COc3cc(OC)ccc3[C@@H]2N2C(=O)N(c3cccc(C)c3)C(=O)[C@@]12C | inactive | 
CC(C)(C)n1nnnc1C(c1ccc(F)cc1)N1CCN(Cc2ccc3c(c2)OCO3)CC1 (centres undefined) | inactive | 
